Test results as given in PubChem BioAssay (NCI).
About 83,000 compounds went through this panel and 20% of them were active in at least one assay; those are over-represented in the sample as a whole.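 Growth was measured after 48 h exposure to one concentration of compound in 96-well plates. Values under 10 count as active.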 Active and inactive are the calls of the source.

System: MDA-MB-468 breast
Assay: NCI-60 one-dose screen, 48 h (100 = growth as untreated, 0 = no growth, -100 = all killed)
Conditions: 10 µM unless noted

SMILES | growth
C=C1C(=O)O[C@H]2[C@H]1CC/C(COC(=O)c1cccnc1)=C\CC[C@@]1(C)O[C@@H]21 | 17.6% (inactive)
COc1ccc(-c2ccc3c(c2)sc2nc(-c4ccc(F)cc4)cn23)cc1 | 66.7% (inactive)
COc1ccc(Cn2cc3c(c2-c2cc(OC)c(OC)c(OC)c2)CCCc2cnoc2-3)cc1N | 46.7% (inactive)
COc1ccc(/C=N/Nc2nc3ccccc3s2)cc1 | 84.8% (inactive)
COc1ccc2c(c1)C(=O)CC(c1ccccc1OC)O2 (centres undefined) | 92.2% (inactive)
O=c1[nH]c2ccccc2cc1-c1nc2ccncc2[nH]1 | 75% (inactive)
CC1=C2C(=C[C@@](C)(COS(N)(=O)=O)[C@@H]2O)C(=O)[C@](C)(O)C12CC2 | -34% (active)
COc1cc(NS(C)(=O)=O)ccc1Cc1c2ccccc2nc2ccccc12 | -14.1% (active)
CCN(CC)CCCNc1ccnc2cc3ccccc3cc12 | 75.9% (inactive)
CCCC1(CN2c3ccccc3Sc3ccc(Cl)cc32)CCN(CC)C1 (centres undefined) | -64.2% (active)
COc1c(N)c2c(c([N+](=O)[O-])c1OC)C(=O)OC2 | 107% (inactive)
O=C(O)c1ccccc1C(=O)OC1CCCC2CCCC21 (centres undefined) | 102% (inactive)
COc1ccc(/C=C/C(=O)Nc2ccc(-c3nc4ccc(OC)cc4s3)cc2)cc1 | 67.2% (inactive)
N#C/C(=C\c1ccc2ccccc2c1)C(=O)Nc1sc2c(c1C#N)CCC2 | 96.8% (inactive)
O=C(Nc1ccc2ncnc(Nc3cccc(C(F)(F)F)c3)c2c1)c1cccs1 | -2.49% (active)
CCN1C(=O)N(CC)C2C1NN=c1s/c(=C\c3ccccc3Br)c(=O)n12 (centres undefined) | 27.5% (inactive)
CCC(C)N(CCNc1cc(OC)cc2cccnc12)CCC(C)C (centres undefined) | -24.8% (active)
CN(C)c1ncnc2c1cnn2C | 106% (inactive)
CCN(CC)CCN1C(=O)c2c(c3c4cc(Br)ccc4[nH]c3c3ccc4ccccc4c23)C1=O | -80.7% (active)
CC(C)(C)CC(C)(C)Cc1ccc(OCCOCC[N+](C)(C)Cc2ccccc2)cc1 | -35.3% (active)

SMILES | growth
CNC(=O)c1cc(-c2ccc(NC(=O)Nc3ccc(N4CCN(C)CC4)c(C(F)(F)F)c3)cc2)nc2cccnc12 | -73.8% (active)
OC1CCc2c(-c3ccc4ncnc(N5CCc6cc(F)c(Cl)cc65)c4c3)cncc21 (centres undefined) | 9.18% (active)
O=C1CC(c2ccccc2)Cc2nc3ccc(Br)cc3cc21 (centres undefined) | 0.354% (active)
CC(=O)O[C@H]1CC[C@@]2(C)C(=CC[C@@H]3[C@@H]2CC[C@]2(C)C(=O)N(O)C(=O)C[C@@H]32)C1 | 83.6% (inactive)
Nc1c(C(=O)Nc2cccc(Cl)c2)sc2nc3c(cc12)C(O)CCC3 (centres undefined) | 39.5% (inactive)
CN1CCN(Cc2ccc(C(=O)Nc3cncc(C#Cc4cnc(N)c5ccccc45)c3)cc2C(F)(F)F)CC1 | -61.9% (active)
CCOc1nc(-c2ccccc2)cc2c(O)c(C(=O)N/N=C/c3ccc(OC)cc3)[nH]c(=O)c12 | 61.9% (inactive)
CCCCCCCCCCCC1=NC(C)(C)CN1CC(C)O (centres undefined) | 10% (inactive)
CCN(CC)C(=O)C1(C)CCCC2(C)c3cc(OC(C)=O)ccc3CCC12 (centres undefined) | 56.9% (inactive)
C[C@]1(CO)C[C@@H](O)C[C@]2(C)[C@@H]1CC[C@@]13C[C@@H]4[C@@H](C[C@H]12)[C@]4(C)C3 | 113% (inactive)
COc1ccc(-c2ccc(-c3ccc(C(=N)N)cn3)o2)cc1 | 48.7% (inactive)
Cc1nc(N)nc(SCc2ccccc2)c1Br | 69% (inactive)
CCCCCN(CCCCC)CCC[C@@H](C)[C@H]1CC[C@H]2[C@@H]3[C@H](OCCCN)C[C@@H]4C[C@H](OCCCN)CC[C@]4(C)[C@H]3C[C@H](OCCCN)[C@]12C | 71.1% (inactive)
Oc1ccccc1-c1nnco1 | 88.7% (inactive)
Cc1cc(Nc2cc(N3CCN(C)CC3)nc(Sc3ccc(NC(=O)C4CC4)cc3)n2)n[nH]1 | 46.7% (inactive)
C[C@@H](Oc1ccc(C(=O)NS(=O)(=O)C(C)(C)C)cc1C(F)(F)F)c1ccc(Oc2ccccc2)cn1 | -13.5% (active)
CCCCCCCCCCCCCCNCc1ccccc1 | -29.3% (active)
Cn1c(=O)c2nc(SCc3ccccc3)n(C)c2n(C)c1=O | 103% (inactive)
COc1ccc(/C(=N\O)c2cc(C)c(OC)c(C)c2)cc1O | 44.4% (inactive)
